Common to all, as to conditions: mRNA level, 48 h; actives raise or lower the signal
Read-out in assay [1]: Alkaline Phosphatase, Placental (ALPP) gene, ALPP (gene 250)
In words: LTEA_HepaRG_ALPP: Life Technologies and Expression Analysis (LTEA) Assay for Alkaline Phosphatase, Placental (ALPP) gene using HepaRG (AID 2283468). The procedure, abridged:
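ALPP transcript level, measured by qRT-PCR and normalized to three housekeeping genes (ACTB, GAPDH, POLR2A), after 48 h dosing of differentiated HepaRG in serum-free induction medium. Top concentration 100 uM with half-log dilutions (8 points, 0.5% DMSO, duplicates); bidirectional fitting relative to DMSO.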

Read-out in assay [2]: Bcl-2 (BAD) gene, BAD (gene 572)
In words: LTEA_HepaRG_BAD: Life Technologies and Expression Analysis (LTEA) Assay for Bcl-2 (BAD) gene using HepaRG (AID 2283469). The procedure, abridged:
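Differentiated human HepaRG cells in serum-free induction medium were exposed in duplicate for 48 h to eight concentrations (top 100 uM, half-log steps, 0.5% DMSO). BAD mRNA was quantified by qRT-PCR normalised to ACTB, GAPDH and POLR2A, with bidirectional fitting versus DMSO.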

Read-out in assay [3]: Bcl-2 (BAX) gene, BAX (gene 581)
The experiment in a line: LTEA_HepaRG_BAX: Life Technologies and Expression Analysis (LTEA) Assay for Bcl-2 (BAX) gene using HepaRG (AID 2283470). In a few lines:
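Differentiated HepaRG cells exposed 48 h in serum-free induction medium, eight half-log concentrations from 100 uM, in duplicate, 0.5% DMSO vehicle. BAX mRNA by TaqMan qRT-PCR, normalised to ACTB, GAPDH and POLR2A.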

Read-out in assay [4]: adenosine kinase (ADK) gene, ADK (gene 132)
The experiment in a line: LTEA_HepaRG_ADK: Life Technologies and Expression Analysis (LTEA) Assay for adenosine kinase (ADK) gene using HepaRG (AID 2283471). In a few lines: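 Following 48 h exposure of HepaRG cells in 0.5% DMSO (top concentration 100 uM, duplicate wells), ADK mRNA induction or suppression was measured by qRT-PCR, normalised to ACTB/GAPDH/POLR2A, and fitted bidirectionally relative to vehicle.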

Read-out in assay [5]: Alpha-fetoprotein (AFP) gene, AFP (gene 174)
In words: LTEA_HepaRG_AFP: Life Technologies and Expression Analysis (LTEA) Assay for Alpha-fetoprotein (AFP) gene using HepaRG (AID 2283472). The procedure, abridged:
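Differentiated human HepaRG cells exposed 48 h in serum-free induction medium, 8-point half-log series from 100 uM in 0.5% DMSO, duplicate. AFP mRNA by qRT-PCR, normalized to ACTB, GAPDH, POLR2A; bidirectional fit vs DMSO.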

Read-out in another assay: BCL2L11 (gene 10018)
The experiment in a line: LTEA_HepaRG_BCL2L11: Life Technologies and Expression Analysis (LTEA) Assay for Bcl-2 (BCL2L11) gene using HepaRG (AID 2283473). In a few lines: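 BCL2L11 transcript levels are measured by Fluidigm qRT-PCR, normalized to three housekeeping genes. HepaRG cultures were plated 48 h, then treated 48 h with test chemical (top 100 uM, half-log, 0.5% DMSO vehicle); curves were fitted bidirectionally against DMSO.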

Read-out in assay [6]: Apolipoprotein A-V (APOA5) gene, APOA5 (gene 116519)
In words: LTEA_HepaRG_APOA5: Life Technologies and Expression Analysis (LTEA) Assay for Apolipoprotein A-V (APOA5) gene using HepaRG (AID 2283474). In a few lines: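 APOA5 transcript levels were quantified by qRT-PCR, normalized to three housekeeping genes, after 48 h chemical treatment of HepaRG cells (8 points, 100 uM maximum, half-log steps, 0.5% DMSO). Curves fitted in both directions against vehicle.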

Read-out in assay [7]: Apoptosis regulator Bcl-2 (Homo sapiens) (UniProt P10415)
The experiment in a line: LTEA_HepaRG_BCL2: Life Technologies and Expression Analysis (LTEA) Assay for Bcl-2 gene using HepaRG (AID 2283475). The procedure, abridged: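 Differentiated human HepaRG cells in serum-free induction medium exposed 48 h, in duplicate, to 8-point half-log series from 100 uM in 0.5% DMSO. BCL2 mRNA by qRT-PCR (TaqMan/Fluidigm), normalized to ACTB, GAPDH, POLR2A; bidirectional fit against DMSO.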

Read-out in assay [8]: Bcl-2 (BID) gene, BID (gene 637)
The experiment in a line: LTEA_HepaRG_BID: Life Technologies and Expression Analysis (LTEA) Assay for Bcl-2 (BID) gene using HepaRG (AID 2283476). In a few lines: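 Gene expression by qRT-PCR in HepaRG cells after 48 h exposure, duplicate wells, eight half-log concentrations topping at 100 uM in 0.5% DMSO. Normalized to ACTB, GAPDH, POLR2A; bidirectional fitting relative to DMSO.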

Read-out in a further assay: Caspase-3 (Homo sapiens) (UniProt P42574)
In words: LTEA_HepaRG_CASP3: Life Technologies and Expression Analysis (LTEA) Assay for cysteine-aspartic acid protease (CASP3) using HepaRG (AID 2283477). In a few lines: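 Expression of CASP3 was quantified by TaqMan qRT-PCR against three housekeeping genes (ACTB, GAPDH, POLR2A), bidirectionally versus 0.5% DMSO. HepaRG cultures received compounds in duplicate, top 100 uM with half-log steps, for 48 h in serum-free induction medium.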

Read-out in assay [9]: Cytochrome P450 (CYP24A1), CYP24A1 (gene 1591)
In words: LTEA_HepaRG_CYP24A1: Life Technologies and Expression Analysis (LTEA) Assay for Cytochrome P450 (CYP24A1) using HepaRG (AID 2283478). In a few lines:
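mRNA of CYP24A1 quantified by TaqMan qRT-PCR (ACTB/GAPDH/POLR2A normalization) after 48 h chemical exposure of HepaRG cells, top concentration 100 uM, half-log steps, 0.5% DMSO vehicle, duplicates. Curves fitted bidirectionally against DMSO baseline.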

Read-out in assay [10]: Cytochrome P450 (CYP1A2), CYP1A2 (gene 1544)
In words: LTEA_HepaRG_CYP1A2: Life Technologies and Expression Analysis (LTEA) Assay for Cytochrome P450 (CYP1A2) using HepaRG (AID 2283479). The procedure, abridged: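 CYP1A2 transcript measured by TaqMan qRT-PCR against three housekeeping genes after 48-hour chemical exposure of HepaRG cells. Eight-point half-log series topping at 100 uM in 0.5% DMSO, duplicates; gain or loss fitted relative to vehicle.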

Read-out in assay [11]: cysteine-aspartic acid protease (CASP8), CASP8 (gene 841)
The experiment in a line: LTEA_HepaRG_CASP8: Life Technologies and Expression Analysis (LTEA) Assay for cysteine-aspartic acid protease (CASP8) using HepaRG (AID 2283480). The procedure, abridged: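 Differentiated human HepaRG cells, plated 48 h then switched to serum-free induction medium, were exposed in duplicate for 48 h to 8 half-log concentrations up to 100 uM in 0.5% DMSO. CASP8 mRNA was quantified by qRT-PCR, normalized to ACTB/GAPDH/POLR2A.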

Read-out in assay [12]: Cytochrome P450 (CYP2B6), CYP2B6 (gene 1555)
In words: LTEA_HepaRG_CYP2B6: Life Technologies and Expression Analysis (LTEA) Assay for Cytochrome P450 (CYP2B6) using HepaRG (AID 2283481). In a few lines:
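CYP2B6 transcript level quantified by qRT-PCR against three housekeeping genes, fitted bidirectionally relative to DMSO. HepaRG cultures received chemicals for 48 h, 8-point half-log series from 100 uM in 0.5% DMSO, duplicate wells, serum-free induction medium.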

Read-out in assay [13]: Cytochrome P450 2C19 (Homo sapiens) (UniProt P33261)
In words: LTEA_HepaRG_CYP2C19: Life Technologies and Expression Analysis (LTEA) Assay for CYP2C19 using HepaRG (AID 2283482). The procedure, abridged: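 CYP2C19 transcript levels by qRT-PCR, normalized to three housekeeping genes, in HepaRG cells after 48 h chemical exposure. Eight-point half-log series topping at 100 uM, 0.5% DMSO vehicle. Increases and decreases both fitted against DMSO.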

Read-out in a further assay: CYP2C8 (gene 1558)
In words: LTEA_HepaRG_CYP2C8: Life Technologies and Expression Analysis (LTEA) Assay for CYP2C8 using HepaRG (AID 2283483). The procedure, abridged:
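Differentiated human HepaRG cells were exposed for 48 h in serum-free induction medium to eight half-log concentrations up to 100 uM in 0.5% DMSO, in duplicate. CYP2C8 mRNA was measured by TaqMan qRT-PCR, normalized to ACTB, GAPDH and POLR2A, and fitted bidirectionally against DMSO.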

Read-out in another assay: CYP2C9 (gene 1559)
In words: LTEA_HepaRG_CYP2C9: Life Technologies and Expression Analysis (LTEA) Assay for CYP2C9 using HepaRG (AID 2283484). In a few lines:
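Differentiated human HepaRG cells were exposed 48 h in serum-free induction medium to eight half-log concentrations up to 100 uM in 0.5% DMSO. CYP2C9 mRNA was measured by qRT-PCR, normalized to ACTB, GAPDH and POLR2A, and fitted bidirectionally against DMSO.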

Read-out in a further assay: CYP2E1 (gene 1571)
The experiment in a line: LTEA_HepaRG_CYP2E1: Life Technologies and Expression Analysis (LTEA) Assay for CYP2E1 using HepaRG (AID 2283485). The procedure, abridged: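 HepaRG cells, plated 48 h, then exposed 48 h in serum-free induction medium to eight half-log concentrations from 100 uM in 0.5% DMSO, duplicate. CYP2E1 mRNA by qRT-PCR, normalized to ACTB/GAPDH/POLR2A; bidirectional fit versus DMSO.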

Read-out in a further assay: CYP4A11 (gene 1579)
The experiment in a line: LTEA_HepaRG_CYP4A11: Life Technologies and Expression Analysis (LTEA) Assay for CYP4A11 using HepaRG (AID 2283486). In a few lines:
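Readout is CYP4A11 transcript level by qRT-PCR, normalized to three housekeeping genes and fitted bidirectionally against 0.5% DMSO. Human HepaRG cells were treated 48 h, in duplicate, with an 8-point half-log series topping at 100 uM.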

Read-out in assay [14]: Cytochrome P450 3A4 (Homo sapiens) (UniProt P08684)
The experiment in a line: LTEA_HepaRG_CYP3A4: Life Technologies and Expression Analysis (LTEA) Assay for CYP3A4 using HepaRG (AID 2283487). The procedure, abridged:
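In a human hepatic line (HepaRG), duplicate wells were treated 48 h with up to 100 uM chemical in half-log dilutions. Endpoint: CYP3A4 mRNA induction or loss relative to 0.5% DMSO vehicle, by qRT-PCR.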

Activity calls are given as the source filed them. The calls were made as follows: active = hit-call score of the fitted dose curve at least 0.9, where 1 is the maximum; inactive = score below 0.9.

Chain of Cytochrome P450 3A4 (Homo sapiens) (P08684 whole entry, looked up): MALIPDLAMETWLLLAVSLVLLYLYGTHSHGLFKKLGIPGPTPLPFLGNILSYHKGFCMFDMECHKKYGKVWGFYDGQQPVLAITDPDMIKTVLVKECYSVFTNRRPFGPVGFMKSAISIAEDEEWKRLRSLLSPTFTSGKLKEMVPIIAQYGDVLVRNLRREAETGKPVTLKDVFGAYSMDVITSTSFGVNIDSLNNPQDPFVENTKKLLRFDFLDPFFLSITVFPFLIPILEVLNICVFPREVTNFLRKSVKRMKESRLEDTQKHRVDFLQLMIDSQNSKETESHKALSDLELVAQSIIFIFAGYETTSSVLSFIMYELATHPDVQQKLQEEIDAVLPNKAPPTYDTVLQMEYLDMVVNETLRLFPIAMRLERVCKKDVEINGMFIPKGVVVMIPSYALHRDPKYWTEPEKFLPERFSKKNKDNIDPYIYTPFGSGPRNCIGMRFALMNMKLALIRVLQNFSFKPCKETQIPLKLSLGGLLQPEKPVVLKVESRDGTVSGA
Chain of Apoptosis regulator Bcl-2 (Homo sapiens) (P10415 whole entry, looked up): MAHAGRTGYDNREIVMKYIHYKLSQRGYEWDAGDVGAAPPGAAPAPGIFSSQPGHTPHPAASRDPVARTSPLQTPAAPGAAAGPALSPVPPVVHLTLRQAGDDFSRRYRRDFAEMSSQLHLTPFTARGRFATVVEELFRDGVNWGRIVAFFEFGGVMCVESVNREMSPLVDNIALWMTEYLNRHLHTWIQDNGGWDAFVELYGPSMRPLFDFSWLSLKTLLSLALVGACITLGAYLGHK
Chain of Cytochrome P450 2C19 (Homo sapiens) (P33261 whole entry, looked up): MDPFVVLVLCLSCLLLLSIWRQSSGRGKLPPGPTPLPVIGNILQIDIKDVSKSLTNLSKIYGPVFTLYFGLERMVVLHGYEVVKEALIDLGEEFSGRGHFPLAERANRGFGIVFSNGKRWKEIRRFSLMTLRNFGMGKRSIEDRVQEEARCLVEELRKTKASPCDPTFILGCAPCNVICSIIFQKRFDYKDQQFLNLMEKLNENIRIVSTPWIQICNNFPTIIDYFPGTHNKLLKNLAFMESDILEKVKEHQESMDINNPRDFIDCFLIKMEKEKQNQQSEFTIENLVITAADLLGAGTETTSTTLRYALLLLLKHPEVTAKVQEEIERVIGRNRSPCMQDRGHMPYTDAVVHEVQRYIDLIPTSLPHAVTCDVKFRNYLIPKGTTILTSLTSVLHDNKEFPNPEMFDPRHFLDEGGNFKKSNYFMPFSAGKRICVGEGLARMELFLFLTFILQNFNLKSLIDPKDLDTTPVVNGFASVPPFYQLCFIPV
Chain of Caspase-3 (Homo sapiens) (P42574 whole entry, looked up): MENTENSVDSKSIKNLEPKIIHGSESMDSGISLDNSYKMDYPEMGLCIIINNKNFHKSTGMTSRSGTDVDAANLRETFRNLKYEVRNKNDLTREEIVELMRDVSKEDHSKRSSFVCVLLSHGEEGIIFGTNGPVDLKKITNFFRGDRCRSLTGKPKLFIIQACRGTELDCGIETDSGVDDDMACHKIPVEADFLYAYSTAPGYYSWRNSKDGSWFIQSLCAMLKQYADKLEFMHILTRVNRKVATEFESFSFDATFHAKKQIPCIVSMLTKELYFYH

On to `CN1COCN(Cc2cnc(Cl)s2)C1=N[N+](=O)[O-]`, for which the result (in assay [1]; in [2]; in assay [3]; in assay [4]; in assay [5]; with BCL2L11 (gene 10018)) was inactive. Further, the call (in assay [6]; in assay [7]; in [8]; with Caspase-3 (Homo sapiens); in assay [9]; in assay [10]) was inactive. For the same molecule, the outcome (in assay [11]; in assay [13]; with CYP2C8 (gene 1558); in the assay with CYP2C9 (gene 1559); in the assay with CYP2E1 (gene 1571); in the assay with CYP4A11 (gene 1579)) was inactive. Moreover, the AC50 in assay [12] is 50 µM (active); in assay [14] it was 38.8 µM (active).

On to `COP(=O)(OC)C(O)C(Cl)(Cl)Cl` (centres undefined), for which the AC50 in assay [1] was 0.0572 µM (active); in assay [8], 0.155 µM (active). For the same molecule, the outcome (in assay [2]; in [3]; in assay [5]; in the assay with BCL2L11 (gene 10018); in assay [6]; in [7]) was inactive. Besides, the result (with Caspase-3 (Homo sapiens); in assay [11]) was inactive.

As to `CC(Oc1cccc(Cl)c1)C(=O)O` (centres undefined), the molecule was called inactive (in assay [1]; in assay [2]; in assay [3]; in assay [4]; in [5]; in the assay with BCL2L11 (gene 10018)). Also, the molecule was called inactive (in [6]; in [7]; in assay [8]; in the assay with Caspase-3 (Homo sapiens); in assay [9]; in [10]). Also, the outcome (in assay [11]; in the assay with CYP4A11 (gene 1579)) was inactive. For the same molecule, the AC50 is 2.24 µM (active) in assay [12]; 7.31 µM (active) in [13]; 14.4 µM (active) with CYP2C8 (gene 1558); 2.04 µM (active) with CYP2C9 (gene 1559); 4.01 µM (active) in the assay with CYP2E1 (gene 1571); 10 µM (active) in assay [14].

With `CN(C)C(=O)Nc1cccc(C(F)(F)F)c1`, the outcome in [1], in assay [2], in [3], in assay [5], in assay [6] and in assay [7] was inactive. Further, the outcome (with Caspase-3 (Homo sapiens); in [9]; in assay [11]; in the assay with CYP2C9 (gene 1559); with CYP4A11 (gene 1579)) was inactive. Further, the concentration at half-maximal activity (AC50) is 50 µM (active) with BCL2L11 (gene 10018); 79.3 µM (active) in assay [8]; 42 µM (active) in assay [10]; 2.55 µM (active) in assay [12]; 16 µM (active) in assay [13]; 12.1 µM (active) with CYP2C8 (gene 1558). Also, the results for the AC50 (with CYP2E1 (gene 1571); in [14]) were 50 µM (active) and 10.4 µM (active), respectively.

Broadly, the AC50 is the midpoint of the concentration-response curve, whichever way the signal moves.

For the origin of these results see PubChem BioAssay (EPA / NIEHS).
